# TDP1 cell CPT – growth inhibition of DT40 Tdp1-/-;hTDP1 cells with camptothecin (screen for TDP1 inhibitors) | chicken DT40 Tdp1-/-;hTDP1 cells + 20 nM CPT, ATP luminescence, 48 h | Potency, µM (series often up to 46.2 µM), for the others: at the highest dose activity change, negative = growth inhibition, actives largely listed as inhibitors | actives 12% (n = 420,000); further: potency means the concentration at half of the fitted maximal effect; nearly all actives have a fitted effect of over 55% in size
#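 Cell growth measured by CellTiter-Glo luminescence after a minimum 48 h, 37 C compound exposure with 20 nM CPT in Tdp1-knockout DT40 cells stably expressing hTDP1, seeded 400/well; qHTS titration format.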
# DT40 TDP1 no CPT – qHTS for Inhibitors of human tyrosyl-DNA phosphodiesterase 1 (TDP1): qHTS in cells in absence of CPT. AID 686978, 2013. DT40 Tdp1-/- hTDP1 cells, no CPT, ATP luminescence, 48 h. Potency, µM (top dose mostly 46.2 µM), inactives show at the top dose activity change, negative = growth inhibition, actives largely listed as inhibitors. actives 15% (n = 420,000); further: potency means the concentration at half of the fitted maximal effect; nearly all actives have a fitted effect of over 55% in size
#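 DT40 Tdp1-/-;hTDP1 cells, no CPT (DMSO vehicle only), 400 cells/well; compounds pin-transferred; ≥48 hr, 37 °C; CellTiter-Glo 30 min RT dark, luminescence read.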
# HT1080 IDH1KD tx – kills HT-1080 cells with IDH1 knockdown; HT-1080 IDH1 knockdown viability, ATP luminescence, 48 h; actives 2% (n = 360,000); AID 686971; Potency, µM (highest dose often 46.1 µM), inactives show at the highest dose activity, negative = toxicity, hits mostly cytotoxic;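 further: potency means the concentration at half of the fitted maximal effect; 0% = DMSO wells and -100% = cell-free medium wells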
#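 Cytotoxicity counter-line: IDH1KD HT-1080, 48 h, CellTiter-Glo. Curves classed by r2, magnitude and activity.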
# IL-1B inflam inh – blocks inflammasome-driven IL-1 beta release; THP-1 LPS/ATP IL-1B secretion, AlphaLISA, 16 h; hits give low values; activity change, % at 57.5 µM; actives 4.7% (n = 360,000); in the data active means activity change below about -50%; inconclusive means mostly about -30% to -49%
#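 THP-1 cells pretreated 1 hr with compounds (up to 57.5 uM final), then stimulated with LPS (250 ng/mL final) plus ATP (1.25 mM final); secreted IL-1B measured by AlphaLISA after 16 hr, decreased signal indicating inhibition.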
# HT1080-NT tox – kills 2HG-producing HT-1080-NT fibrosarcoma cells | actives 1.6% (n = 360,000) | Potency, µM (titrated, usually from 46.1 µM), without a hit: at the top dose activity, negative = less viability, actives largely listed as cytotoxic | HT-1080-NT fibrosarcoma viability, CellTiter-Glo ATP luminescence, 48 h;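 further: NT is the 2HG producing partner of a matched IDH1 knockdown line; potency means the concentration at half of the fitted maximal effect; 0% = DMSO-treated cells and -100% = media-only wells without cells; nearly all actives have a fitted effect of over 55% in size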
#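 Viability by CellTiter-Glo luminescence after 48 h compound exposure at 37C of HT-1080-NT cells (750/well, RPMI, 5% FBS). % activity scaled between DMSO wells and medium-only wells, then curve-fitted and categorized by curve class.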
# * marks the source's active call; other numbers are inactive results; u = inconclusive; x = no result shown; [ ] = another dose, or the depositor's remark. Shown are actives, neighbours in structure and some others; about 19% of the full set was active somewhere. Unless noted, the call rests on the fitted dose curve; in most records, active means well fitted curve in the direction sought with a large enough effect; inconclusive means small, poorly fitted or top-dose-only effect, or another doubt; inactive means no such curve, though single readings can be large; an effect the other way counts as inactive or inconclusive. Unless noted, on the % scale 0 is the no-effect control and ±100 the full control effect.
SMILES,TDP1 cell CPT,DT40 TDP1 no CPT,HT1080 IDH1KD tx,IL-1B inflam inh,HT1080-NT tox
CC1=C(C(=O)OCc2ccccc2)C(c2cccc(Cl)c2Cl)CC(=O)N1 (centres undefined),u,-29.1%,x,x,x
Cc1nnsc1C(=O)N(Cc1ccccc1)C(C)C,2.3%,1.2%,-0.4%,-8.3,-6.7%
COc1ccccc1C(=O)Nc1cc2c(cc1N1CCCC1)n(C)c(=O)c(=O)n2C,-0.6%,u,x,x,x
CC1=NN(C(=S)Nc2ccccc2)C(C)(C)C1,0.0%,-9.3%,8.1%,-14.0,-0.3%
O=C(c1cc(-c2cccs2)nn1-c1ccccc1)N1CCN(S(=O)(=O)c2ccccc2)CC1,u,18.4µM*,0.1%,-14.1,-2.9%
O=C(COC(=O)CCC(=O)c1cccs1)NC1CC1,-0.2%,0.2%,20.0%,4.8,8.0%
COCCN(C(=O)COC(=O)COc1ccc(Cl)c(C)c1)c1c(N)n(Cc2ccccc2)c(=O)[nH]c1=O,-0.5%,-5.9%,-3.4%,5.1,0.9%
Cc1cccc(-n2ccc(=O)c(C(=O)Nc3ccc(S(=O)(=O)Nc4onc(C)c4C)cc3)n2)c1,19.8%,-11.5%,15.1%,23.8,8.1%
O=C(CCS(=O)(=O)c1nc(-c2cccs2)cc(C(F)(F)F)n1)Nc1cccc(O)c1,2.31µM*,5.17µM*,x,x,x
COc1cccc(NC(=S)N2CCC(c3ccc(C)cc3)C2)c1 (centres undefined),11.6µM*,7.31µM*,-20.4%,-78.5*,1.3%
N=C(N)N=Nc1c(O)[nH]c2ccc(Br)cc12,6.3%,-23.4%,-6.7%,-24.0,-26.8%
C=CCNc1nc(Nc2ccc([N+](=O)[O-])cc2)nc(N2CCCC2)n1,14.6µM*,u,6.5%,-62.8*,9.8%
N=c1c2c(n(Cc3ccccc3)c3c1CCC3)CCC2,1.64µM*,0.581µM*,u,-28.2,u
CN(C(=O)c1ccc(NC(=O)Cc2ccc([N+](=O)[O-])cc2)cc1)C1CCCC1,13µM*,u,-2.6%,-22.2,-1.3%
CCCNc1nc(Nc2ccc([N+](=O)[O-])cc2)nc(N2CCOCC2)n1,12.6µM*,14.1µM*,x,x,x
Cc1cnc(CNC(=O)c2ccc3sc([C@H]4C[C@H](O)[C@@H](CO)O4)nc3c2)cn1,u,12.1%,12.3%,48.5,u
CCOC(=O)C1(Cc2cccc(OC)c2)CCN(Cc2cccc3cnccc23)CC1,18.4µM*,u,-19.4%,-6.1,-9.5%
Cc1ccc2cc(C#N)c(SCC(=O)N3CCCc4ccccc43)nc2c1C,20.6µM*,8.2µM*,3.0%,34.0,1.3%
CCCCN(C(=O)c1cc(S(=O)(=O)N2CCCCC2)ccc1Cl)c1c(N)n(CCC)c(=O)[nH]c1=O,-17.7%,-3.9%,8.8%,2.8,-4.0%
COC(=O)c1ccc2c(=O)n(CCCCCC(=O)N3CCN(c4cc(Cl)ccc4C)CC3)c(=O)[nH]c2c1,7.31µM*,5.8µM*,x,x,x
COC(=O)[C@@H]1C[C@@]2(O)[C@@H](O)[C@@H](O)[C@@H](O)C[C@H]2N1C/C=C/c1ccccc1,-1.3%,-3.7%,3.8%,-13.3,9.7%
COc1cc(CN2CC(=O)N(c3ccc(C)c(Cl)c3)C2=S)cc(OC)c1OC,u,20.6µM*,-15.9%,-13.4,u
CCCCCCc1nc2nc(Cl)c(Cl)nc2[nH]1,18.4µM*,8.2µM*,-1.0%,10.6,-0.7%
Cc1ccc(-c2nc3ccc(Cl)cn3c2CC(C)(C)C)cc1,u,-27.0%,3.3%,26.9,-1.6%
C/C(=N\NC(=O)c1cc2ccccc2cc1O)c1ccc(C)o1,18.4µM*,14.6µM*,u,16.6,u
SMILES,TDP1 cell CPT,DT40 TDP1 no CPT,HT1080 IDH1KD tx,IL-1B inflam inh,HT1080-NT tox
C#CCn1c2ccccc2c(=O)n1CCOc1ccccc1OC,u,u,-7.2%,5.9,0.6%
CCC(=O)NC(c1ccc(C)cc1)c1cc([N+](=O)[O-])c2cccnc2c1O (centres undefined),u,20.6µM*,13µM*,41.8,16.4µM*
Cc1ccc(NS(=O)(=O)c2ccc3[nH]c(=O)sc3c2)cc1,-15.7%,-23.7%,-8.1%,7.0,-2.4%
N#Cc1ccc(NC(=O)Cn2cnc([N+](=O)[O-])c2)cc1,-27.2%,9.6%,11.1%,34.0,2.2%
Cc1ccc(Cl)cc1N1CCN(C(=O)C2CCN(c3nnc(-n4cccc4)s3)CC2)CC1,u,16.4µM*,-18.7%,-18.7,-15.8%
CCC(=O)NC(=S)Nc1ccc(NC(=O)c2ccc([N+](=O)[O-])cc2Cl)cc1,-9.8%,-8.8%,-1.8%,0.0,9.6%
CC(C)CC(=O)NC(c1ccccc1Cl)c1c(O)ccc2ccccc12 (centres undefined),u,-112.2%,u,-68.4*,-25.6%
Cc1c(C(=O)NCCc2ccncc2)cnn1-c1nccc(-c2ccccc2C(F)(F)F)n1,u,-57.1%,x,x,x
Cc1cccc(CN2CCC(n3nccc3NC(=O)CCCc3ccccc3)CC2)c1,u,20.6µM*,-23.4%,u,-11.6%
COc1ccc(CCNC(=O)c2cc(=O)c3cc(C)ccc3o2)cc1OC,u,20.6µM*,2.2%,24.2,-0.8%
CCCc1cc2c(-c3ccccc3)cc(=O)oc2cc1OCc1ccc(C(=O)O)o1,21.2%,-2.1%,-25.4%,14.4,-6.7%
O=C(Cn1nnc(-c2ccc(CN3CCOCC3)cc2)n1)N(c1ccccc1)c1ccccc1,18.4µM*,20.6µM*,-0.2%,7.6,-3.3%
Cc1cn(CC(=O)NCCc2c[nH]c3ccccc23)c(=O)[nH]c1=O,-27.1%,-4.9%,0.5%,39.7,1.4%
CN1OC[C@@H]2CN(C(=O)CCc3ccccc3)[C@H](c3ccc(N4CCCCC4)cc3)C[C@@H]21,u,u,12.1%,-14.8,3.2%

# Assay outcomes from PubChem.
